Source: PubChem BioAssay
Activity calls are given as the source filed them. Unless noted, how the calls were made is not given here.

Legend:
[1] = A549 cell viability effects, profiling panel, calcein-AM fluorescence, 48 h, basal (AID 1162); conditions: higher = more signal; further: test concentration not given here
[2] = adipocyte viability effects, profiling panel, cell-based, 3T3-L1 adipocytes, calcein-AM fluorescence, 48 h, basal (AID 1163); conditions: 3T3-L1 adipocytes viability, higher = more signal; further: test concentration not given here
[3] = HepG2 cell viability effects, profiling panel, calcein-AM fluorescence, 48 h, basal (AID 1164); conditions: higher = more signal; further: test concentration not given here
[4] = MM1S cell viability effects, profiling panel, calcein-AM fluorescence, 48 h, basal (AID 1165); conditions: higher = more signal;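 further: viability of MM1S multiple myeloma cells under basal unstimulated conditions; test concentration not given here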
[5] = basal RPMI8226 viability, no added stimulus, profiling panel, cell-based, calcein-AM fluorescence, 48 h, PK04 Diversity Set (AID 1166); conditions: RPMI8226 myeloma viability, higher = more signal;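 further: cells grown under basal conditions without added stimulus; test concentration not given here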
[6] = basal HepG2 mitochondrial membrane potential changes, profiling panel, cell-based, JC-1 fluorescence, 24 h, 100 nL compound (AID 1167); conditions: higher = more signal; further: test concentration not given here
[7] = basal 3T3-L1 adipocyte mitochondrial potential changes, profiling panel, cell-based, JC-1 fluorescence, 3T3-L1 adipocytes, 24 h, 100 nL compound (AID 1168); conditions: JC-1 mitochondrial fluorescence, higher = more signal, called active from +8 up or from −8 down; further: test concentration not given here
[8] = basal RPMI8226 mitochondrial membrane potential changes, profiling panel, cell-based, JC-1 fluorescence, 24 h, 100 nL compound (AID 1169); conditions: RPMI8226 myeloma, JC-1 mitochondrial potential fluorescence, higher = more signal; further: test concentration not given here
[9] = basal MM1S mitochondrial membrane potential changes, profiling panel, cell-based, JC-1 fluorescence, 24 h, 100 nL compound (AID 1170); conditions: higher = more signal; further: test concentration not given here
[10] = A549 lung cancer cell viability effects, profiling panel, resazurin fluorescence, 24 h, PK04 Diversity Set (AID 1171); conditions: higher = more signal, called active from +8 up or from −8 down; further: test concentration not given here
[11] = HepG2 liver cancer cell viability effects, profiling panel, resazurin fluorescence, 24 h, PK04 Diversity Set (AID 1172); conditions: higher = more signal; further: test concentration not given here
[12] = basal S. cerevisiae growth modulation, no modifier, primary screen, OD600, strain BY4716, 24 h, basal condition (AID 1173); conditions: OD600, 24 h, higher = more signal, called active from +8 up or from −8 down
[13] = MM1S myeloma cell viability, profiling panel, resazurin fluorescence, basal, 24 h, PK04 Diversity Set (AID 1174); conditions: higher = more signal, called active from +8 up or from −8 down;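 further: MM1S multiple myeloma cell line; test concentration not given here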
[14] = target: Dihydroorotate dehydrogenase (quinone), mitochondrial (Plasmodium falciparum (isolate 3D7)) (UniProt Q08210); assay: PfDHODH enzyme inhibitors, primary screen, biochemical, C-terminal His tag, absorbance 600 nm (AID 1175); conditions: DCIP absorbance 600 nm, higher = more signal, called active from +8 up or from −8 down;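 further: recombinant parasite enzyme with a five histidine tag at its C terminus; test concentration not given here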
Sequence of Dihydroorotate dehydrogenase (quinone), mitochondrial (Plasmodium falciparum (isolate 3D7)) (Q08210 whole entry, looked up): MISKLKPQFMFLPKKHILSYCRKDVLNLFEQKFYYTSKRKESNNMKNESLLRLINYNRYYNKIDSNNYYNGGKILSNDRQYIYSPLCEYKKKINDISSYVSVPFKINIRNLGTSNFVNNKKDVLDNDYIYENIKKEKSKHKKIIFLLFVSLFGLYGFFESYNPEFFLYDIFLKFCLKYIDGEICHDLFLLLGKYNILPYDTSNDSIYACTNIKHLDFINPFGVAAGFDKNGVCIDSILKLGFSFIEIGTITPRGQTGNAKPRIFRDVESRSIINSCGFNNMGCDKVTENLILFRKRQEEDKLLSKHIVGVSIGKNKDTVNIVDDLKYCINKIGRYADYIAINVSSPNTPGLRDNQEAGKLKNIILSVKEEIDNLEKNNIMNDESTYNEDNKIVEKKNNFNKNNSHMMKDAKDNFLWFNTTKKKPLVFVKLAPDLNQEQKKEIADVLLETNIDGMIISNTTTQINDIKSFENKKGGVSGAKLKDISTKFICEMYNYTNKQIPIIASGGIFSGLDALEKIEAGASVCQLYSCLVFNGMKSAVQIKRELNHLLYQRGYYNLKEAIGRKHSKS

[15] = P. aeruginosa biofilm formation inhibitors, primary screen, strain PAO1, LB-PBS medium, absorbance 600 nm (AID 1176); further: test concentration not given here; conditions: P. aeruginosa PAO1 growth/biofilm, A600, 12 h; higher = more signal
[16] = S. cerevisiae RM11-1a growth modifiers, primary screen, strain RM11-1a, OD600, basal, 24 h (AID 1177); conditions: OD600, 24 h, higher = more signal, called active from +8 up or from −8 down;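 further: cultures grown under basal conditions with no added stressor; test concentration not given here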
[17] = E. coli acrAB mutant growth effects, primary screen, E. coli filamentation inducers, strain DRC39, OD650, 24 h (AID 1178); conditions: higher = more signal, called active from +8 up or from −8 down;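 further: growth measured as culture turbidity by optical density at 650 nm; test concentration not given here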
[18] = E. coli acrAB mutant growth effects, primary screen, E. coli filamentation inducers, strain DRC39, OD650, 48 h (AID 1179);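 further: screen aims at cell division blockers that make cells filament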; conditions: E. coli DRC39 delta-acrAB growth, higher = more signal, called active from +8 up or from −8 down
[19] = RPMI8226 myeloma cell viability, profiling panel, resazurin fluorescence, basal, 24 h, PK04 Diversity Set (AID 1180); conditions: higher = more signal;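 further: RPMI8826 multiple myeloma cell line at 5000 cells per well; test concentration not given here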
[20] = target: E3 ubiquitin-protein ligase XIAP (Homo sapiens) (UniProt P98170); assay: XIAP binders, primary screen, biophysical, small-molecule microarray, fluorescence 635 nm (AID 1181); conditions: small-molecule microarray binding, higher = more signal;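 further: score merges 667 nm emission and signal to noise over triplicate slides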
Sequence of E3 ubiquitin-protein ligase XIAP (Homo sapiens) (P98170 whole entry, looked up): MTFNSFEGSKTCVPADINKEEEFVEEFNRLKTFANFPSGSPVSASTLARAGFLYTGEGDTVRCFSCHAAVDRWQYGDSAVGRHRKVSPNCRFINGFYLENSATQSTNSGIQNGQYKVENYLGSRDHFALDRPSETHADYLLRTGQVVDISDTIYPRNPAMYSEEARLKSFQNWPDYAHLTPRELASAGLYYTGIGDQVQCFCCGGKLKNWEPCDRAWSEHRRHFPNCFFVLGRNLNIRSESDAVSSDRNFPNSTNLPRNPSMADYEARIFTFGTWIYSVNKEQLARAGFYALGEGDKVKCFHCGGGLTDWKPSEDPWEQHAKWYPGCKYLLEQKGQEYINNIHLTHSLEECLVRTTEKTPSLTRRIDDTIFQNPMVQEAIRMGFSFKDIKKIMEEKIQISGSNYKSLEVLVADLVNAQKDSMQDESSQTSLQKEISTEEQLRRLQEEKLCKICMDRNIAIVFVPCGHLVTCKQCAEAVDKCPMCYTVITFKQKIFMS

Row | Structure (SMILES) | z-score [1] | z-score [2] | z-score [3] | z-score [4] | z-score [5] | z-score [6] | z-score [7] | z-score [8] | z-score [9] | z-score [10] | z-score [11] | z-score [12] | z-score [13] | composite z-score [14] | z-score [15] | z-score [16] | z-score [17] | z-score [18] | z-score [19] | composite z-score [20]
1 | C=CC1=C[C@H](O)[C@@H]2O[C@@H]2C12OCCCO2 | -0.375 | -0.564 | -0.0684 | -0.705 | 0.265 | -0.977 | -0.729 (inactive) | -0.371 | -0.361 | 0.0527 (inactive) | 0.257 | 0.301 (inactive) | -0.458 (inactive) | 0.695 (inactive) | 0.262 (inactive) | -0.838 (inactive) | 0.451 (inactive) | 0.489 (inactive) | -0.38 | -0.03
2 | Cc1cc2c(nc1C)CCCN2CC(O)CN1CCCc2nc(C)c(C)cc21 | -0.254 | -0.0412 | -0.949 | -0.0227 | 0.391 | 0.00162 | -0.414 (inactive) | -0.108 | 0.382 | 0.189 (inactive) | 0.269 | 0.0477 (inactive) | -0.644 (inactive) | 0.0382 (inactive) | 0.979 (inactive) | 0.255 (inactive) | -0.494 (inactive) | -0.242 (inactive) | 0.399 | 1.12
3 | COc1ccc(COC(=O)NN=C2C[C@@H](O)[C@@H](O)[C@@H]3[C@@H]4C(=O)N(C5CCCCC5)C(=O)[C@@H]4CC[C@H]23)cc1 | -0.574 | -1.09 | -0.543 | -1.15 | -0.733 | -0.895 | -1.69 (inactive) | 0.249 | -0.244 | 0.0299 (inactive) | -0.689 | 1.07 (inactive) | -1.15 (inactive) | 0.608 (inactive) | 1 (inactive) | 0.335 (inactive) | -0.189 (inactive) | -0.582 (inactive) | -0.363 | -0.267
4 | C=COC[C@@H]1CN2[C@@H](CC[C@@H](C)[C@@H]2c2ccc(Br)cc2)C(=O)O1 | -0.0396 | 0.566 | -0.388 | -1.04 | -0.731 | -0.284 | 0.347 (inactive) | -0.795 | -0.228 | 0.378 (inactive) | -0.32 | -4.37 (inactive) | -0.345 (inactive) | -3.12 (inactive) | -1.01 (inactive) | -0.889 (inactive) | -1.03 (inactive) | -1.65 (inactive) | 0.169 | -0.0669
5 | O=C1C=C[C@@H](O)[C@@H]2[C@@H]3C(=O)N(c4ccc(F)cc4F)C(=O)[C@@H]3CC[C@@H]12 | 0.0767 | 0.244 | 1.04 | 0.157 | -1.1 | 0.991 | 0.46 (inactive) | -0.322 | 0.921 | -1.47 (inactive) | -0.862 | -1.76 (inactive) | -0.138 (inactive) | -1.11 (inactive) | 0.565 (inactive) | -2.01 (inactive) | -0.664 (inactive) | -0.52 (inactive) | -0.956 | -0.102
6 | CCOC(=O)[C@H](CC(C)C)NC(=O)CCC1CC(OC(=O)NCc2cccc3ccccc23)CC2(CCCC(COC(=O)NCC3CCCCC3)O2)O1 (stereo not given in full) | -0.15 | 1.09 | -0.993 | -2.66 | -1.28 | 0.895 | -0.0758 (inactive) | 0.273 | -0.929 | 0.945 (inactive) | 0.865 | -0.0452 (inactive) | 1.27 (inactive) | -2.33 (inactive) | -1.45 (inactive) | -0.288 (inactive) | -0.765 (inactive) | -0.0838 (inactive) | 0.463 | -0.0333
7 | CC(C)(C)N1C(=O)[C@H]2[C@H]3[C@H](O)[C@H](O)CC(=O)[C@@H]3CC[C@H]2C1=O | -0.743 | 0.436 | 0.178 | -0.102 | -0.052 | -0.323 | -0.715 (inactive) | 0.967 | 0.419 | 0.756 (inactive) | -0.0291 | -0.693 (inactive) | -0.0757 (inactive) | -0.251 (inactive) | 0.27 (inactive) | -0.736 (inactive) | -0.268 (inactive) | -0.653 (inactive) | -0.0415 | -0.177
8 | CON=Cc1ccc(C(=O)N2[C@H](c3ccc(C)cc3)[C@@H](C)CC[C@H]2C(=O)OC)cc1 | 0.281 | 0.0609 | -0.296 | 0.336 | 0.0411 | 0.129 | 0.345 (inactive) | 0.344 | 1.07 | 1.03 (inactive) | 0.259 | -2.35 (inactive) | 0.37 (inactive) | 0.442 (inactive) | -0.066 (inactive) | -0.308 (inactive) | 0.743 (inactive) | 0.0138 (inactive) | 0.589 | -0.0559
9 | CC(CCN1CCCc2nc(C)c(C)cc21)=NOC(C)CN1CCCCc2nc(C)c(C)cc21 (stereo not given) | -0.37 | -0.219 | -0.508 | -0.675 | -0.388 | 1.83 | -1.86 (inactive) | 0.264 | 0.547 | -0.0774 (inactive) | -0.0007 | 1.38 (inactive) | -0.221 (inactive) | 0.131 (inactive) | 1.3 (inactive) | 1.02 (inactive) | 0.315 (inactive) | -0.554 (inactive) | 0.347 | 0.593
10 | COc1ccc(COC(=O)NN=C2C[C@@H](O)[C@@H](O)[C@@H]3[C@@H]4C(=O)N(c5ccc(F)cc5F)C(=O)[C@@H]4CC[C@H]23)cc1 | 0.0819 | 0.232 | -1.01 | 0.698 | -0.887 | 0.361 | -0.982 (inactive) | -0.112 | -1.07 | 0.764 (inactive) | -0.238 | -0.291 (inactive) | 0.317 (inactive) | 0.0067 (inactive) | 0.307 (inactive) | -0.461 (inactive) | -0.0692 (inactive) | 0.138 (inactive) | 0.643 | 0.0674
11 | CCOC(=O)NN=C1C[C@@H](O)[C@@H](O)[C@@H]2[C@@H]3C(=O)N(c4cccc(Oc5ccccc5)c4)C(=O)[C@@H]3CC[C@@H]12 | -0.382 | 0.279 | -1.56 | -0.454 | -0.423 | -0.0933 | -0.451 (inactive) | -0.0715 | 0.524 | -0.0206 (inactive) | 0.358 | -0.22 (inactive) | -0.285 (inactive) | -0.108 (inactive) | 0.225 (inactive) | -0.114 (inactive) | -0.347 (inactive) | -1.28 (inactive) | 0.0541 | -0.122
12 | O=C(NN=C1C[C@@H](O)[C@@H](O)[C@@H]2[C@@H]3C(=O)N(C[C@@H]4CCCO4)C(=O)[C@@H]3CC[C@H]12)OCc1ccccc1 | -0.0032 | -0.0428 | -0.718 | 0.338 | -0.0238 | -0.249 | -0.0601 (inactive) | 0.536 | -0.853 | -0.714 (inactive) | -0.136 | 0.267 (inactive) | -0.239 (inactive) | -0.02 (inactive) | -0.531 (inactive) | -0.0555 (inactive) | 0.593 (inactive) | 0.191 (inactive) | 0.664 | 0.0451
13 | CC(CCN1CCCc2nc(C)c(C)cc21)=NO[C@@H](C)c1cc(-c2c(C)cc(C)cc2C)no1 | 0.91 | -0.0581 | 1.42 | -0.603 | -0.843 | 3.04 | -0.127 (inactive) | -0.0137 | -1.08 | -0.102 (inactive) | -0.616 | -1.54 (inactive) | -0.012 (inactive) | -0.837 (inactive) | 0.0525 (inactive) | 0.39 (inactive) | 0.898 (inactive) | -0.158 (inactive) | 0.378 | 0.194
14 | CCOC(=O)[C@H](CC(C)C)NC(=O)CCC1CC(OC(=O)NCc2cccc3ccccc23)CC2(CCCC(COC(=O)NCc3ccncc3)O2)O1 (stereo not given in full) | 0.357 | -0.0315 | -0.215 | -3.43 | -1.8 | 0.991 | 0.666 (inactive) | -0.12 | -1.14 | 0.645 (inactive) | -0.232 | -0.101 (inactive) | 0.192 (inactive) | 0.0964 (inactive) | 0.368 (inactive) | 0.559 (inactive) | 1.1 (inactive) | 0.399 (inactive) | -0.404 | -0.105
15 | CCCNC(=O)OC[C@H]1O[C@H](CCON=C(C)CCN2CCCc3nc(C)c(C)cc32)C=C[C@@H]1Oc1ccc(OC)cc1 | 0.476 | 1.43 | -0.243 | -0.878 | -1.57 | 2.15 | -1.09 (inactive) | 0.455 | 0.023 | 1.21 (inactive) | 0.691 | 0.766 (inactive) | -0.291 (inactive) | 0.0151 (inactive) | 0.9 (inactive) | -0.295 (inactive) | 0.908 (inactive) | 0.557 (inactive) | 1.46 | 0.284
16 | C#CCCCON=C1C[C@@H](O)[C@@H](O)[C@@H]2[C@@H]3C(=O)N(c4ccc(F)cc4F)C(=O)[C@@H]3CC[C@@H]12 | -0.194 | -0.566 | -1.07 | 0.344 | -0.865 | 0.843 | -1.15 (inactive) | 0.0995 | -0.413 | 0.193 (inactive) | 1.49 | -0.652 (inactive) | 0.225 (inactive) | -0.278 (inactive) | -1.25 (inactive) | -1.07 (inactive) | -0.0313 (inactive) | -0.152 (inactive) | 0.33 | -0.0786
